Mcl1-Noxa inh: Mcl-1/Noxa binding inhibitors, primary screen, biochemical, TR-FRET, 1536-well | Induced myeloid leukemia cell differentiation protein Mcl-1 (Homo sapiens), Q07820 | TR-FRET Mcl-1/Noxa peptide binding, 2 h | inhibition, % at 21.7 µM | 1.5% of 220,000 active;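 active = compounds that cut the protein-peptide binding signal by more than 50% relative to plate controls in a single-dose test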;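 note: His-tagged Mcl-1 with rhodamine Noxa BH3 peptide and terbium anti-His antibody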
Target sequence (Q07820 whole entry, looked up): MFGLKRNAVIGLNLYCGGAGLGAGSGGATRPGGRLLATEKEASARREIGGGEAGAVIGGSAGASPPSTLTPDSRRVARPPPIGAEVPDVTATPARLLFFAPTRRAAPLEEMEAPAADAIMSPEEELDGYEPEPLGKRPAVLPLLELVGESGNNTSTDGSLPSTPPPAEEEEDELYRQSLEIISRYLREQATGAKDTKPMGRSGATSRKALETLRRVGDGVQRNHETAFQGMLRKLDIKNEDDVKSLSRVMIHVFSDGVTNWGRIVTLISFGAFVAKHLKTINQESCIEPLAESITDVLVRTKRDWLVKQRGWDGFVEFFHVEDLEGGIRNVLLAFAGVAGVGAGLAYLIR
Mcl1-Bid inh: Mcl-1/Bid binding inhibitors, primary screen, biochemical, TR-FRET, 1536-well | Induced myeloid leukemia cell differentiation protein Mcl-1 (Homo sapiens), Q07820 | TR-FRET Mcl-1/Bid-Dy647 peptide binding | inhibition, % at 21.7 µM | 0.97% of 220,000 active;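 active = compounds that cut the binding signal by more than half at the single screening dose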;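 note: His-tagged Mcl-1 with europium anti-His antibody binding Bid BH3 peptide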
Bim-Mcl-1: inhibitors of Bim peptide binding to Mcl-1, primary screen, biochemical, bead-based flow cytometry, multiplex; 0.1% of 190,000 active; Induced myeloid leukemia cell differentiation protein Mcl-1 (Homo sapiens), Q07820; Bim peptide-Mcl-1 binding; inhibition, % at 10 µM; in the data active = inhibition above about 40%
MCL1 BIM primary: inhibitors of MCL1 binding to BIM-BH3, primary screen, biochemical, fluorescence polarization | AID 2057, 2009 | GST-MCL1 / FITC-Bim-BH3 fluorescence polarization | 0.68% of 320,000 active | inhibition, % at 10.9 µM;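 active = inhibition above the mean inhibition of all tested compounds plus 3 SD, set per campaign, cut at about 40% in these data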;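 note: higher means more loss of mP so more displacement of Bim peptide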
Hits are given with their value; 0 = inactive; - = not tested or not shown. Only some compounds are listed: those with a hit (about 2% of all), similar ones and a draw of the others.

SMILES	Mcl1-Noxa inh	Mcl1-Bid inh	Bim-Mcl-1	MCL1 BIM primary
CNc1ccc([N+](=O)[O-])cc1-c1nc2ccccc2[nH]c1=O	65	0	-	0
CCOC(=O)CSc1nc(N)c(C#N)c(-c2ccc(OCC)cc2)c1C#N	0	0	0	0
Nc1cccc(NC(=O)c2cccs2)c1	0	0	0	0
CN(C(=O)CCNC(=O)N1CC(=O)Nc2ccccc21)C1CCCCC1	-	-	-	0
COC(=O)C(Cc1ccc(O)cc1)NC(=O)C(C)NC(=O)c1ccc(C(C)(C)C)cc1 (stereo unspecified)	-	-	-	0
COc1ccc(NCc2cc3cc(OC)ccc3[nH]c2=O)cc1	0	0	0	0
CN1CCN(c2ccc(NC(=O)COc3ccccc3Cl)cc2)CC1	0	63	0	0
O=C(O)CCc1ccc(-c2ccc(Cl)cc2)o1	0	95	0	0
C=C(C)C(=O)Nc1cccc(C2=NOC3(C2)C[C@@H](C(N)=O)N(C(=O)c2cc([N+](=O)[O-])cc([N+](=O)[O-])c2C)C3)c1 (stereo partly specified)	74.2	0	-	0
Cc1cc(C)n(Cc2cccc(F)c2)c(=O)c1C#N	0	96	0	0
COc1cc(/C=N/Nc2ccccc2[N+](=O)[O-])cc(OC)c1O	58	0	0	0
Nc1nc2ccc([N+](=O)[O-])c(N)c2s1	54	0	0	0
Cc1ccc(NC(=O)C2=NNC(=O)CC2)cc1S(=O)(=O)Nc1ccc(SC(F)F)cc1	-	-	-	0
COc1ccccc1CNC(=O)c1cc(-c2ccccc2)n(Cc2cc(C)no2)n1	-	-	-	0
CC1(C)Cc2cccc(OCC(=O)OCC(=O)Nc3cccc(S(N)(=O)=O)c3)c2O1	0	93	-	0
Cc1ccccc1C(=O)Nc1ccc2c(C#N)c3nc4ccccc4nc3n2c1	70	84	0	0
COCCNC(=O)c1cccc(OC2CCN(Cc3ccc(OC(F)F)cc3)CC2)c1	-	-	-	0
Cc1ccc(Nc2nc(=O)c3cccnc3s2)cc1	0	0	-	0
COc1cc(NC(=O)COc2ccccc2)c(OC)cc1NC(C)=O	0	95	0	0
C=CCc1c(C)[nH]c2c(OC)cccc2c1=S	60	0	0	0
Cc1cc(-c2ccc3ccccc3c2)n2ncnc2n1	0	0	0	0
CCc1ccc(NC(=S)N(CCN2CCOCC2)Cc2ccccc2F)cc1	0	0	0	0
CCn1c(SCC(=O)N(C)CC(=O)Nc2ccc(F)c(F)c2F)nnc1-c1ccco1	-	-	-	0
CCCN1C(=O)/C(=C\c2nc3ccccc3c(=O)[nH]2)c2ccccc21	0	50.5	0	-
COc1ccc(OC)c(S(=O)(=O)Nc2cc3c(cc2N2CCCC2)n(C)c(=O)c(=O)n3C)c1	-	-	-	0
SMILES	Mcl1-Noxa inh	Mcl1-Bid inh	Bim-Mcl-1	MCL1 BIM primary
O=c1oc(-c2cccnc2)nc2ccccc12	0	0	0	0
C=C(C)C(=O)N1CC2(CC(c3cccc(NC(=O)/C=C\C=C/C)c3)=NO2)C[C@H]1C(N)=O (stereo partly specified)	0	0	-	0
O=C(Nc1nccs1)c1ccc(COc2ccc(F)cc2)o1	56	0	0	0
O=C(O)COc1ccccc1C(Nc1cccnc1)c1cc(Cl)c2cccnc2c1O (stereo unspecified)	97.3	77.5	0	-
COc1ccc(/C=N/n2c(-c3n[nH]c4c3CCC4)n[nH]c2=S)cc1OC	65.1	0	0	0
CC(C)C[C@@H](CC#N)N1CCN(Cc2ccccc2)CCC1=O	-	-	-	0
Oc1ccc(N2CCN(c3ncnc4sc5c(c34)CCC5)CC2)cc1	73.6	0	0	0
Cc1csc(SCC(=O)Nc2ccccn2)n1	0	0	0	0
CN(C)c1ccc(/C=N/NC(=O)COc2ccccc2)cc1	0	0	0	0
CC1CCC(C(C)C)C(OC(=O)C[n+]2cc(-c3ccc(Cl)cc3)n3c2CCC3)C1 (stereo unspecified)	0	92	-	0
CCOC(=O)c1c(-c2ccccc2)csc1NC(=S)NC	54.7	0	0	0
CCOc1cc(/C=N/Nc2nn3cnnc3c3ccccc23)ccc1O	56	0	-	0
COc1cc(CNc2ccc(N3CCCC3)cc2)ccc1OCc1ccccc1F	57.0	0	0	0
O=c1[nH]c(CSc2ncnc3sc(-c4ccccc4)cc23)nc2ccccc12	0	61	-	0
Cc1cccc(Nc2nnc(SC/C(O)=C(\C#N)c3nc4ccccc4[nH]3)s2)c1	52	0	0	0
Cc1nnc(C)n1/N=C/c1ccc(-c2ccccc2Cl)o1	-	-	-	0
CCCC(=O)OCCNc1cc(Sc2nccn2C)c2nonc2c1[N+](=O)[O-]	0	0	0	0
COc1cc(/C=N/Nc2nc3ccccc3[nH]2)cc(OC)c1O	73	0	0	0
O=c1c(N=Nc2ccc(O)cc2)c(-c2ccccc2)[nH]n1-c1ccc([N+](=O)[O-])cc1	71.1	59.6	0	0
Cc1ccc(C(=O)c2ccccc2C(=O)O)s1	0	0	0	0
C#CCOCCOCCOCCNc1nc(N2CCN(C(=O)[C@H](Cc3cc4ccccc4[nH]3)n3cc([C@@H](N)CC(C)C)nn3)CC2)nc(N2CCN(C(=O)[C@H](Cc3cc4ccccc4[nH]3)n3cc([C@@H](N)CC(C)C)nn3)CC2)n1	53.5	74.8	0	0
COc1ccc(NS(=O)(=O)c2ccc(NC(=S)NC(=O)c3cccnc3)cc2)nn1	0	0	0	0
Cc1nc(-n2nnc3ccccc32)c2c3c(sc2n1)CCCC3	0	0	0	0
Cn1c(=O)c2c(nc(NCc3ccco3)n2CC(O)COc2ccccc2)n(C)c1=O (stereo unspecified)	81.0	0	0	0
Cc1ccc([N+](=O)[O-])cc1N=Nc1c(-c2ccc([N+](=O)[O-])cc2)[nH]n(C(N)=S)c1=O	110.9	67.8	0	-
SMILES	Mcl1-Noxa inh	Mcl1-Bid inh	Bim-Mcl-1	MCL1 BIM primary
O=C1NC(=Nc2ccccc2)S/C1=C\C=C\c1ccco1	112	0	0	0
Cc1ccc(/C=C/C(=O)NCc2ccc(S(N)(=O)=O)cc2)o1	53	0	0	-
COc1ccc(Cn2nnnc2C(c2ccc(N(C)C)cc2)N2CCC(C(N)=O)CC2)cc1 (stereo unspecified)	54	0	0	0
O=C(CN1CCN(C(=O)N2CCOCC2)CC1)Nc1cc(Cl)ccc1Cl	-	-	-	0
Cc1nn(Cc2ccccc2)c(C)c1NC(=O)CSc1nc2c(c(C(F)(F)F)n1)CCc1ccccc1-2	0	64	0	0
CC(=O)c1cc(C#N)c(SCc2ccccc2)nc1C	0	0	0	0
Cc1cc(C)n(Cc2ccccc2F)c(=O)c1C#N	0	0	0	0
O=S(=O)(Nc1ccc(N2CCCCC2)cc1)c1ccc(F)c(F)c1	51	0	0	0
CCOc1cc(CNc2ccc(O)cc2)cc(Br)c1OCc1ccccc1F	0	0	0	0
CCCNC(=O)c1csc2c1CCCCC2	0	0	0	0
COC(=O)CSc1nc(N)c(C#N)c(-c2ccc(O)cc2)c1C#N	0	57	-	0
Cc1ccc(S(=O)(=O)N2CCC(C(=O)OCC(=O)N3CCC(C)CC3)CC2)cc1C	-	-	-	0
O=C1CC(Nc2ccc(N3CCOCC3)cc2)C(=O)N1c1cccc(C(F)(F)F)c1 (stereo unspecified)	0	53	0	0
CCOC(=O)c1[nH]c2ccc(Cl)cc2c1NC(=O)/C=C/c1ccc2c(c1)OCO2	0	0	0	0
Cc1cc(C)cc(NC(=O)COC(=O)Cn2cnc3c2c(=O)n(C)c(=O)n3C)c1	-	-	-	0
C=C(C)C(=O)Nc1cccc(C2=NOC3(C2)C[C@H](C(N)=O)N(C(=O)/C=C/C)C3)c1 (stereo partly specified)	76.1	0	-	0
C#CCOCCOCCOCCNc1nc(N2CCN(C(=O)C([C@@H](C)CC)n3cc(C(N)CC(C)C)nn3)CC2)nc(N2CCN(C(=O)[C@H](CCC(=O)O)n3cc(C(N)[C@H](C)CC)nn3)CC2)n1 (stereo partly specified)	0	0	0	0

Source: PubChem BioAssay (several laboratories)
